# gsp antagonist = antagonists of gsp mutant (McCune-Albright syndrome). gsp-mutant cells, cAMP HTRF, 30 min. Potency, µM (top dose mostly 76.9 µM), for the others: top-dose activity change, negative = inhibition, hits mostly inhibitors. 340,000 tested, 0.4% active; calls by dose curve; cell line not stated here;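 note: intracellular cAMP measured with PDE inhibitor Ro 20-1724 present during compound exposure; potency is the fitted concentration of half-maximal effect; % is set by controls: 0 for no effect and ±100 for the full control effect; nearly all actives have a fitted effect of over 65% in size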
#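 Cells, 2000/well, grown 16–24 h in DMEM 10% FBS with 0.5 mg/ml G418, then compounds plus […] (300 uM addition stock), 30 min at 37C. cAMP read by HTRF (cAMP-d2 and anti-cAMP antibody-K in lysis buffer) after 30 min RT.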
# RXFP1 antag = antagonists of human relaxin receptor RXFP1 | HEK293-RXFP1, relaxin-stimulated cAMP HTRF, 30 min; stronger effect = lower value | activity change, negative = inhibition, % at 57.5 µM | 350,000 tested, 0.59% active;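 active = activity change of -60% or lower, but not beyond a set lower limit; inconclusive = change between -60% and -40%, or beyond the set limit; inactive = change above -40%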; note: % is set by controls: 0 for no effect and ±100 for the full control effect
# Target sequence (Q9HBX9 whole entry, looked up): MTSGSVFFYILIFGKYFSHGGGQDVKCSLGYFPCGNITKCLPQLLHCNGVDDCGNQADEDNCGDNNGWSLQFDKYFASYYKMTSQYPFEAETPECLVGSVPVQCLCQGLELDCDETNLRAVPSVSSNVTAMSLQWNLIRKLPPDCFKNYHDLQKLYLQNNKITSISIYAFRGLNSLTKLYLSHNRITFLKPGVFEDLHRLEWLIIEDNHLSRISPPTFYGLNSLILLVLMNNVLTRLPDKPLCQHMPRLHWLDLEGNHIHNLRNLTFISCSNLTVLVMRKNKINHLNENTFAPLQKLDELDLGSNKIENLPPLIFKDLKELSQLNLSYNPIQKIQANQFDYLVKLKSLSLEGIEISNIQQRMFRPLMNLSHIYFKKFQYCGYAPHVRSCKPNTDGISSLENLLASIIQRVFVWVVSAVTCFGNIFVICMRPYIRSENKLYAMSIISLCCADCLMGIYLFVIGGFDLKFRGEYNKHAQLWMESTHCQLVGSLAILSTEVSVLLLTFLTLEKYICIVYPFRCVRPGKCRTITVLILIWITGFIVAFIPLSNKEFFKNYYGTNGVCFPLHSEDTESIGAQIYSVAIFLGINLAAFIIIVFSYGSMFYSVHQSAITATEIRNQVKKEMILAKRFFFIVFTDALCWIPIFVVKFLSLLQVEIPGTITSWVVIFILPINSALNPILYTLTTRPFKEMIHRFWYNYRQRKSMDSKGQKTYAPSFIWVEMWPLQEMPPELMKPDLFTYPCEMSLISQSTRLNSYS
# Akt phos inh = inhibitors of Akt phosphorylation. Neuro2A IGF-stimulated pAkt S473 HTRF, 20 min; stronger effect = lower value. activity change, % for hits at 50 µM. 360,000 tested, 0.32% active; in the data active = activity change below about -80%; inconclusive = mostly about -51% to -80%; note: % is set by controls: 0 for no effect and ±100 for the full control effect
#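 Neuro2A cells in DMEM with 0.5% FBS, overnight at 37 deg C, given compound at single 50 µM final, then IGF (6 nM final) for 20 min at 37 deg C. Lysed; phospho-Akt Ser473 by HTRF after 24 h, 665/615 ratio.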
# gsp agonist = activates gsp, the McCune-Albright syndrome mutation | 340,000 tested, 0.13% active | Potency, µM (top dose mostly 76.9 µM), inactives show at the top dose activation (cAMP increase), most hits filed as activators | gsp mutant cells, cAMP HTRF, 30 min; active = well fitted activation curve with a large enough effect; inconclusive = small, poorly fitted or top-dose-only effect, or another doubt; inactive = no such curve, though single readings can be large or run the other way; cell line not stated here;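 note: phosphodiesterase inhibitor Ro 20-1724 added with compounds to block cAMP breakdown; potency is the fitted concentration of half-maximal effect; nearly all actives have a fitted effect of over 60% in size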
#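 Cells in DMEM/10% FBS with G418 were pretreated with compounds in DMSO plus […] (300 uM stock) for 30 min at 37C. cAMP was measured by HTRF (cAMP-d2 plus anti-cAMP antibody-K) after 30 min at room temperature.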
# RXFP1 ag = agonists of human relaxin receptor RXFP1 | 370,000 tested, 0.3% active | Q9HBX9 | HEK293T-RXFP1 cAMP TR-FRET, 30 min; response scale: percent of porcine relaxin response, buffer zero | Potency, µM (titrated, usually from 57.5 µM), without a hit: top-dose activation, hits mostly activators; active = well fitted activation curve with a large enough effect; inconclusive = small, poorly fitted or top-dose-only effect; note: potency is the fitted concentration of half-maximal effect; % is set by controls: 0 for no effect and ±100 for the full control effect; nearly all actives have a fitted effect of over 60% in size
#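 cAMP rise read by TR-FRET after 30 min, 37C compound exposure (up to 58 uM) in RXFP1-transfected HEK293 cells with Ro 20174 present. EC50 from Hill-equation fits, with 29 nM porcine relaxin as 100% and buffer as basal.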
# ClpP mod = qHTS Assay for Activators of ClpP. 340,000 tested, 1.9% active. Potency, µM (titrated, usually from 57.5 µM), without a hit: at the top dose activity change, negative = active. purified B. subtilis ClpP, FRET peptide cleavage, 20 min; active = well fitted falling curve with a large enough effect; inconclusive = small, poorly fitted or top-dose-only effect; inactive = no such curve, though single readings can be large or run the other way; note: potency is the fitted concentration of half-maximal effect; the source files actives as falling curves though it sought activators and does not explain the sign; nearly all actives have a fitted effect of over 65% in size
#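 FRET quenching reversal measured ClpP activation: 10 microg/mL B. subtilis ClpP at pH 8 with the FRET-FV decapeptide, read at 430 nm after 320 nm excitation. The 20-min minus 0-min signal was scaled between DMSO/no-enzyme wells and ADEP (5.8 microM final).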
# Active calls of the source: *; i = inactive; ? = inconclusive; / = no result given; [ ] = another dose, or the depositor's remark. An excerpt weighted towards active compounds, which were near 2.7% of everything screened.
SMILES,gsp antagonist,RXFP1 antag,Akt phos inh,gsp agonist,RXFP1 ag,ClpP mod
S=c1[nH]cc(Oc2ccc(Cl)cc2Cl)c(=S)[nH]1,-4.1%,22.8,i,20µM*,/,/
O=C(O)c1cc(-c2ccc(Br)s2)nc2ccccc12,-12.6%,-6.1,i,?,2.82µM*,3.3%
CCc1nc2ccc(C(=O)Nc3ccc4c(c3)OCC(=O)N4)cn2c1N(CC)Cc1cccc(Br)c1,/,/,/,/,/,-11.6%
CCc1cccc2c(C(=O)COC(=O)c3nccnc3N)c[nH]c12,-9.0%,-11.6,i,0.5%[15.4 µM],-0.7%,28.2µM*
O=C(NC1CCCCC1)c1cc(Cl)ccc1[N+](=O)[O-],12.4%,2.2,i,-9.0%[15.4 µM],2.3%,28.2µM*
CC[C@@H](C)[C@H](NC(=O)OC(C)(C)C)c1nnc(S(=O)(=O)Cc2cc(C)ccc2C)o1,15.5%,?,-127.2%*,19.1%,-0.1%,0.4%
Cc1ccc2nc(COc3ccccc3NC(=O)C(C)(C)C)cc(=O)n2c1,/,-22.9,/,/,9.2%,25.1µM*
CC1CCN(C(=O)COC(=O)c2n[nH]c3ccccc23)CC1,4.6%,-9.2,i,-19.0%,0.8%,28.2µM*
Fc1ccccc1-c1nc(NCCCN2CCOCC2)c2ccccc2n1,5.0%,-4.2,i,-2.9%,2.7%,-5.0%
Cc1ccc(C23CC4CC(CC(C(=O)N5CCN(C)CC5)(C4)C2)C3)cc1,3.2%,-18.7,i,14.0%,0.1%,-0.4%
COc1ccc(-n2nc3ccc(NC(=O)c4ccc(-c5cc(Cl)ccc5Cl)o4)cc3n2)cc1,/,-0.6,/,/,1.3%,3.3%
Cc1ccc2nc3c(cc2c1)c(NC(=O)c1ccccn1)nn3CC(C)C,4.8%,-9.3,/,19.3%,-1.1%,-5.4%
COc1ccc(-c2nc(CSCC(=O)NCCc3ccc(C)cc3)c(C)o2)cc1OC,/,2.3,/,/,2.0%,31.6µM*
Cc1c(O)nc(SCC(=O)Nc2ccc3c4c(cccc24)CC3)n(-c2ccccc2)c1=O,-9.9%,-14.0,i,-4.9%[15.4 µM],-0.8%,/
CCc1ccc(CNC(=O)c2ccc3c(c2)c(C)c(C)n3Cc2ccccc2)cc1,/,-2.0,/,/,-1.4%,25.1µM*
Cc1[nH]c(=S)c(C#N)c(C)c1Cc1ccc(Cl)cc1Cl,-6.3%,?,i,-77.3%,10.3%,-2.3%
CN(C)[C@@H](CCOc1cccc2ccccc12)c1ccccc1,/,-31.3,/,/,/,/
CC1CCc2sc(C(=O)Nc3nnc(SCc4ccc(F)cc4)s3)cc2C1 (stereo not given),-2.6%[15.4 µM],-5.0,-85.1%*,-13.0%,1.5%,?
O=c1[nH]c2ccc(S(=O)(=O)N3CCN(Cc4ccccc4)CC3)cc2[nH]c1=O,5.7%,1.5,i,-2.6%,1.4%,28.2µM*
Cc1cn2c(=O)c(S(=O)(=O)NC(C)c3ccccc3)c(C)nc2s1 (stereo not given),/,-4.3,/,/,-1.8%,31.6µM*
CC(C)(C)C(=O)Nc1scc(-c2ccc(-c3ccccc3)cc2)c1C(=O)O,35.5µM*,-2.3,i,-79.5%,3.6%,-4.9%
COC(=O)c1sc(N2C(=O)C(O)=C(C(=O)c3ccc(C)o3)C2c2cccs2)nc1C (stereo not given),-33.1%,-20.5,i,?,12.6µM*,-4.0%
CSc1nc2ccccc2n1CC(=O)Nc1cc(C(F)(F)F)ccc1N1CCOCC1,-11.6%,-5.9,-119.8%*,-20.5%,1.8%,9.4%
O=C(CNC(=O)N1CC(=O)Nc2ccccc21)NCc1ccccc1Cl,3.6%,-60.9*,i,-1.3%,-1.2%,0.8%
COC(=O)c1cccc(NC(=O)c2ccc3c(c2)C(=O)N(Cc2cccnc2)C3=O)c1,?,-34.4,i,-13.4%,0.0%,2.5%
SMILES,gsp antagonist,RXFP1 antag,Akt phos inh,gsp agonist,RXFP1 ag,ClpP mod
Cn1ccnc1SCC(=O)n1c2c(c3ccccc31)CCCC2,-20.9%,-7.2,i,-0.1%[15.4 µM],0.6%,31.6µM*
CCc1nc2nc(C)c(NS(=O)(=O)c3ccc(C4CCCCC4)cc3)c(=O)n2[nH]1,1.7%,3.3,i,-24.9%,0.5%,/
CN(C)C(=O)N1CCc2ccc([N+](=O)[O-])cc21,/,2.9,i,-38.8%,/,-0.2%
Cc1csc(SCC(=O)c2c(N)n(CC(C)C)c(=O)n(C)c2=O)n1,?,-18.4,i,19.6%,-2.4%,1.0%
CCN1c2ccccc2-c2nc(SCC(=O)NCc3ccc(Cl)cc3)ncc2S1(=O)=O,/,12.4,/,/,13.8%,4.3%
O=c1c2cnn(-c3ccc(Cl)cc3)c2ncn1Cc1cccc(C(F)(F)F)c1,/,-3.1,/,/,-1.1%,-7.5%
COc1ccc(CC(=O)N2CCN(c3ccccn3)CC2)cc1OC,-2.5%,1.8,i,-3.7%,1.5%,22.4µM*
COc1ccc(CCn2c(N)c(C(=O)NCc3ccco3)c3nc4ccccc4nc32)cc1OC,-19.4%,-8.1,i,-1.3%,2.8%,28.2µM*
O=C(CSc1nc(-c2ccc(Cl)cc2)[nH]c(=O)n1)Nc1cccc(Cl)c1,-12.9%,-69.9*,i,5.5%[15.4 µM],-0.1%,/
O=C(O)c1ccc(NC(=O)c2cccc(N3C(=O)C4C5CCC(C5)C4C3=O)c2)cc1 (stereo not given),11.3%,-2.1,i,24.7%,2.2%,25.1µM*
COc1ccc(-c2cc(C(=O)O)c3sc(N4CCCCC4)nc3n2)cc1OC,-9.9%,-13.9,i,7.9%,1.4%,10µM*
CCOC(=O)c1nn(-c2ccccc2C)c2nc(Nc3ccccc3)cc(=O)n12,3.2%,-3.4,i,1.6%[15.4 µM],1.4%,-8.4%
Cc1nc2sc(C)c(C)n2c(=O)c1S(=O)(=O)N1CCN(c2ccccc2F)CC1,/,12.1,/,/,7.9%,?
COc1ccccc1NC(=O)c1cccc(N2C(=O)C3C4C=CC(C4)C3C2=O)c1 (stereo not given),-11.6%,-77.0*,i,?,-4.8%,-0.4%
CCCc1cc(C(=O)N/N=C/c2ccc(CC)s2)c2ccccc2n1,-8.3%,-6.5,-117.6%*,-7.0%,-1.2%,1.1%
O=C(CSc1c2c(nc3cc(Cl)ccc13)CCCC2)NCCN1CCOCC1,-2.3%,13.2,i,?,12.2%,/
Cc1ccc(-n2cnc3cc(C(=O)NC4CCCCCC4)ccc32)cc1Cl,/,-20.5,/,/,1.1%,1.4%
O=C(CN(c1ccc(Br)cc1)S(=O)(=O)c1ccc(Cl)c([N+](=O)[O-])c1)NCCc1ccccc1,-13.8%,-22.6,i,13.6%[15.4 µM],2.1%,25.1µM*
O=C(NCCc1cccs1)c1ccc(Cn2c(SCc3ccccc3)nc3cccnc32)cc1,/,-16.7,/,/,2.3%,4.0%

# High-throughput results as filed in PubChem.
